# Data taken from PubChem BioAssay.
# “And” between values parts separate entries of the source, which are not always exact repeats. Equal values may be shown once. Inconclusive results are not listed. The source made the active and inactive calls. Cut-off read from the data, not from the text of the source, unless noted: active = inhibition above about 80%; inactive = the rest.
# Tests used:
# [1] = target: ATP-dependent translocase ABCB1 (Homo sapiens) (UniProt P08183); test: MDR1 (ABCB1) efflux transporter inhibition, cell-based (AID 377; in the data active = fluorescence slope change above about 50%); conditions: MDR1-expressing cells, fluorescent substrate accumulation slope; stronger effect = higher value; concentration not given here
# Chain of ATP-dependent translocase ABCB1 (Homo sapiens) (P08183 whole entry, looked up): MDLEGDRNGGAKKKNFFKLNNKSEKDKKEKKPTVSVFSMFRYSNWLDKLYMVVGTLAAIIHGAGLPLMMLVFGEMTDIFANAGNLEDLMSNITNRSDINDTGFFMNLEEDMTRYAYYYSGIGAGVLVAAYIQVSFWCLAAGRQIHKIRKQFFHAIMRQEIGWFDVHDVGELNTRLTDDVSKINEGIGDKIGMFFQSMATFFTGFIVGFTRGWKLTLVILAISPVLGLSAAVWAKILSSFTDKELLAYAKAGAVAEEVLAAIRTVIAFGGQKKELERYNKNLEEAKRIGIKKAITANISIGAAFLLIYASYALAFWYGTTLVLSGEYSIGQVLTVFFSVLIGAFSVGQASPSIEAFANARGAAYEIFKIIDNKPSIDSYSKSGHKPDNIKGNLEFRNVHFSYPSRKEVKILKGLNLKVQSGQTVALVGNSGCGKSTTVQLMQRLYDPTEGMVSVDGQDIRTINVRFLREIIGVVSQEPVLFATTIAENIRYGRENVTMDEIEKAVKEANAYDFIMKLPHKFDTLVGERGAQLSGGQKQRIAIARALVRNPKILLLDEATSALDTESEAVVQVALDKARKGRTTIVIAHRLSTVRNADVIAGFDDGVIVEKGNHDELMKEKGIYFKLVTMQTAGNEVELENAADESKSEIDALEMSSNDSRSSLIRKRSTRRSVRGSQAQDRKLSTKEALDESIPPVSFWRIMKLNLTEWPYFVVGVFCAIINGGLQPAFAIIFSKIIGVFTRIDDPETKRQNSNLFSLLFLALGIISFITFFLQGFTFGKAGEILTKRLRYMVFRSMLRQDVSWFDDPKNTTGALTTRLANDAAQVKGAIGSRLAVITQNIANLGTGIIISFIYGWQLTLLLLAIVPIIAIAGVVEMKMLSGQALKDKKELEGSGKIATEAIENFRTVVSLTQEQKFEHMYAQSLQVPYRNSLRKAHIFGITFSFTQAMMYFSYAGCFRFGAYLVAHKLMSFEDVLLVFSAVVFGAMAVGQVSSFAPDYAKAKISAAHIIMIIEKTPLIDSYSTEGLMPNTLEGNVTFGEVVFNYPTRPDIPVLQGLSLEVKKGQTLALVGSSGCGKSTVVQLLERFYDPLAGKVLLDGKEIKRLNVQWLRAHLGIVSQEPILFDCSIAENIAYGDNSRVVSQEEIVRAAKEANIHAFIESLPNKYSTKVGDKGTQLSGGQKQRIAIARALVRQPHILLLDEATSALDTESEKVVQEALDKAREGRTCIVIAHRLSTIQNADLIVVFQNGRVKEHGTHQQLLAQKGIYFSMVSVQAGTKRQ
# [2] = reducers of polyQ inclusions in PC12 cells, cell-based, NGF-treated PC12, GFPQ80 (AID 1614); conditions: PC12 NGF-treated GFP-polyQ80 inclusion reduction;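 note: lower means fewer inclusions and 0 means no inclusions at all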
# [3] = circadian clock period modulators, cell-based, LOPAC library, luminescence reporter (AID 2774; call rule not given here;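 note: values are relative to mean of DMSO wells on each plate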); conditions: circadian reporter cells, at 7 µM, actives lie on both sides
# [4] = tested on: Hepatitis C virus NS3 helicase; test: HCV NS3 helicase inhibitors, primary screen, biochemical, fluorescence polarization, LOPAC1280 library (AID 687035; in the data active = inhibition above about 37%); conditions: Purified HCV NS3 helicase, Cy5-dT15 ssDNA binding fluorescence polarization; stronger effect = higher value; concentration not given here
# [5] = Cy5 fluorescence quenching or enhancement artefacts, artefact control for HCV NS3 helicase inhibitor project, biochemical, LOPAC1280 (AID 687037; call rule not given here); conditions: Cy5-DNA-NS3h complex fluorescence interference counterscreen
# [6] = growth inhibition of DIPG glioma cells, dose response, cell-based, SU-DIPG-IV, MIPE4.0, CellTiter-Glo, qHTS (AID 1347063; cut-off not given, nearly all actives have AC50 up to about 30 µM;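 note: compound exposure lasted 48 hours before the viability readout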); conditions: SU-DIPG-IV viability, CellTiter-Glo ATP luminescence
# [7] = phospholipid biosynthesis inhibitors in animal cells, primary screen, cell-based, LOPAC library, screen 4 (AID 1347384; call rule not given here); conditions: phospholipid biosynthesis inhibition screen, at 10 µM
# [8] = LFS_MB_P medulloblastoma growth inhibition, cell-based, chromothripsis tumors, cisplatin or BGB combos (AID 1671449); conditions: LFS_MB_P medulloblastoma cells;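 note: cells exposed for 96 hours; 0% = vehicle DMSO and 100% = killing by high DMSO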
# [9] = HDN33 neuroblastoma growth inhibition, cell-based, chromothripsis tumors, cisplatin or BGB combos (AID 1671450); conditions: HDN33 neuroblastoma cells, stronger effect = higher value;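 note: cells exposed to compound for four days; 0% = vehicle DMSO and 100% = cell killing by high DMSO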
# [10] = HTB85 osteosarcoma cell growth inhibition, synergistic combos for chromothripsis tumors, BGB or cisplatin IC20 combos (AID 1671453); conditions: HTB85 osteosarcoma cells, drug combinations, stronger effect = higher value;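 note: cells exposed for 96 hours before readout; 0% = vehicle DMSO and 100% = high DMSO killing control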
# [11] = MDA-MB-436 breast carcinoma cell growth inhibition, synergistic combos for chromothripsis tumors, BGB or cisplatin combos (AID 1671458; call rule not given here;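 note: cells exposed for 96 hours; 0% = vehicle DMSO and 100% = killing by high DMSO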); conditions: MDA-MB-436 breast carcinoma growth inhibition, drug combinations, stronger effect = higher value
# [12] = growth inhibition of BT084 medulloblastoma cells, cell-based, ICGC_MB145, cisplatin and BGB IC40 combos (AID 1671461); conditions: drug combinations, stronger effect = higher value;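 note: cells exposed to drugs for 96 hours; 0% = vehicle DMSO and 100% = high DMSO full killing control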
# [13] = growth inhibition of RCMB18 medulloblastoma cells, cell-based, cisplatin and BGB IC40 combos (AID 1671462); conditions: stronger effect = higher value;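 note: cells exposed to compound for four days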
# [14] = growth inhibition of CRL1545 osteosarcoma cells, cell-based, cisplatin and BGB IC20 combos (AID 1671464); conditions: stronger effect = higher value;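 note: cells exposed to compound for 96 hours before readout; 0% = vehicle DMSO and 100% = high DMSO killing control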
# [15] = JHH-DIPG-1 glioma cell viability, MIPE5.0 library, CellTiter-Glo luminescence, qHTS (AID 1347067; cut-off not given, nearly all actives have AC50 up to about 26 µM;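 note: cells exposed to compound for 48 hours before readout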); conditions: JHH-DIPG-1 glioma viability, CellTiter-Glo ATP luminescence
# [16] = growth inhibition of DIPG glioma cells, dose response, cell-based, SU-DIPG-XIII, MIPE4.0, CellTiter-Glo, qHTS (AID 1347061; cut-off not given, nearly all actives have AC50 up to about 37 µM;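 note: cells exposed to compound for 48 hours before readout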); conditions: SU-DIPG-XIII viability, CellTiter-Glo ATP luminescence
# [17] = growth inhibition of DIPG glioma cells, dose response, cell-based, JHH-DIPG-1, MIPE4.0, CellTiter-Glo, qHTS (AID 1347062; cut-off not given, nearly all actives have AC50 up to about 27 µM); conditions: JHH-DIPG-1 viability, CellTiter-Glo ATP luminescence
# [18] = SU-DIPG-VI glioma cell viability, MIPE4.0 library, CellTiter-Glo luminescence, qHTS (AID 1347066; cut-off not given, nearly all actives have AC50 up to about 30 µM;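 note: cells exposed to compound for 48 hours before readout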); conditions: CellTiter-Glo ATP luminescence
# [19] = SU-DIPG-XXV glioma cell viability, MIPE5.0 library, qHTS (AID 1347068; cut-off not given, nearly all actives have IC50 up to about 30 µM)
# [20] = at 0.5 µM, stronger effect = higher value
# [21] = measured here: combination with BGB IC20, at 0.005 µM
# [22] = measured here: combination with BGB IC40, at 0.005 µM
# [23] = measured here: combination with BGB IC40, at 0.05 µM
# [24] = measured here: combination with cisplatin, at 0.5 µM, stronger effect = higher value
# [25] = measured here: combination with cisplatin, at 5 µM, stronger effect = higher value
# [26] = measured here: with BGB IC20 combination, at 0.5 µM
# [27] = measured here: with cisplatin IC20 combination, at 0.5 µM
# [28] = measured here: with BGB IC20, at 0.5 µM
# [29] = measured here: with BGB IC20, at 5 µM
# [30] = measured here: with cisplatin IC20, at 0.5 µM
# [31] = measured here: with cisplatin IC20, at 5 µM
# [32] = measured here: BGB combination, at 0.5 µM
# [33] = measured here: BGB combination, at 5 µM
# [34] = measured here: cisplatin combination, at 0.5 µM
# [35] = measured here: cisplatin combination, at 5 µM
# [36] = cisplatin combination, at 0.5 µM
# [37] = measured here: BGB IC40 combination 0.05 uM, at 0.05 µM
# [38] = measured here: BGB IC40 combination, at 0.05 µM
# [39] = measured here: combination with cisplatin, at 0.5 µM
compound,measurement,setting,value
Cn1cnc([N+](=O)[O-])c1Sc1ncnc2nc[nH]c12,fluorescence slope change,[1],53.6% (active)
same,inclusion score,[2],2
same,period change,[3],0.485 h (inactive)
same,inhibition,[4],-2% (inactive)
same,fluorescence ratio (interference),[5],1 (inactive)
same,outcome,[6],inactive
same,outcome,[7],inactive
same,inhibition,[8]; [20],-24.5% (inactive) and -18.6% (inactive)
same,inhibition,[8]; [21],-29.8% and -1.49%
same,inhibition,[8]; [22],-7.88% and -5.24%
same,inhibition,[8]; [23],-1.05% and 8.34%
same,inhibition,[8]; [24],-41.8% and -13.7%
same,inhibition,[8]; [25],-15% and -14.9%
same,inhibition,"[9]; BGB combo, at 5 µM",27% and -4.71%
same,inhibition,[9]; at 0.5 µM,9.11% (inactive) and 3.47% (inactive)
same,inhibition,"[9]; cisplatin combo, at 5 µM",18.8% and 16.9%
same,inhibition,[9]; [26],3.66% and -16.5%
same,inhibition,[9]; [27],5.32% and -7.32%
same,inhibition,"[9]; single agent, at 5 µM",55.4% and 48.5%
same,inhibition,[10]; at 0.5 µM,-24.4% (inactive) and -11% (inactive)
same,inhibition,[10]; [28],-62.4% and -24%
same,inhibition,[10]; [29],-10.9% and -18.4%
same,inhibition,[10]; [30],-12.7% and 1.06%
same,inhibition,[10]; [31],8.32% and 19.5%
same,inhibition,"[10]; single agent, at 5 µM",11% and -0.274%
same,inhibition,[11]; at 0.5 µM,-2.35% (inactive) and 8.87% (inactive)
same,inhibition,[11]; [32],-11.4% and 6.51%
same,inhibition,[11]; [33],17.6% and 21.4%
same,inhibition,[11]; [34],-16% and 2.87%
same,inhibition,[11]; [35],26.8% and 35.6%
same,inhibition,[12]; at 0.5 µM,-16.8% (inactive) and 4.68% (inactive)
same,inhibition,[12]; [36],-15.8% and -6.89%
same,inhibition,"[12]; cisplatin combination, at 5 µM",-45.6% and -9.16%
same,inhibition,[12]; [37],2.92% and 62.8%
same,inhibition,"[12]; single agent, at 5 µM",-13.5% and -5.72%
same,inhibition,[13]; at 0.5 µM,-11.9% (inactive) and -11.3% (inactive)
same,inhibition,"[13]; cisplatin combo, at 5 µM",4.98% and -8.51%
same,inhibition,[13]; [38],-6.18% and -2.54%
same,inhibition,[13]; [39],-8.48% and -16.8%
same,inhibition,"[13]; single agent, at 5 µM",-19.3% and -29.9%
same,inhibition,[14]; at 0.5 µM,-10.1% (inactive) and 15.6% (inactive)
same,inhibition,[14]; [26],23.3% and -13%
same,inhibition,[14]; [27],-26.8% and 29.9%
same,inhibition,"[14]; single agent, at 0.05 µM",10.6% and 46.1%
same,inhibition,"[14]; single agent, at 5 µM",25.6% and 21%
CN[C@H]1CC[C@@H](c2ccc(Cl)c(Cl)c2)c2ccccc21,AC50,[15],16.6 µM (active)
O=c1[nH]cc(F)c(=O)[nH]1,inclusion score,[2],2
same,period change,[3],0.215 h (inactive)
same,inhibition,[4],-1% (inactive)
same,fluorescence ratio (interference),[5],1 (inactive)
same,outcome,[16],inactive
same,outcome,[17],inactive
same,outcome,[18],inactive
same,outcome,[15],inactive
same,outcome,[19],inactive
same,outcome,[7],inactive
same,inhibition,[8]; [20],4.15% (inactive)
same,inhibition,[8]; [21],0.419%
same,inhibition,[8]; [22],-26%
same,inhibition,[8]; [23],-17%
same,inhibition,[8]; [24],59.2%
same,inhibition,[8]; [25],-27.9%
same,inhibition,"[9]; BGB combo, at 5 µM",30.6%
same,inhibition,[9]; at 0.5 µM,16.5% (inactive)
same,inhibition,"[9]; cisplatin combo, at 5 µM",40.1%
same,inhibition,[9]; [26],-26.4%
same,inhibition,[9]; [27],0.453%
same,inhibition,"[9]; single agent, at 5 µM",42.5%
same,inhibition,[10]; at 0.5 µM,-17.6% (inactive)
same,inhibition,[10]; [28],-36.1%
same,inhibition,[10]; [29],17.5%
same,inhibition,[10]; [30],-12.5%
same,inhibition,[10]; [31],22.8%
same,inhibition,"[10]; single agent, at 5 µM",21.8%
same,inhibition,[11]; at 0.5 µM,-17.3% (inactive)
same,inhibition,[11]; [32],-27.5%
same,inhibition,[11]; [33],-5.42%
same,inhibition,[11]; [34],-20.4%
same,inhibition,[11]; [35],36.2%
same,inhibition,[12]; at 0.5 µM,-4.41% (inactive)
same,inhibition,[12]; [36],-0.838%
same,inhibition,"[12]; cisplatin combination, at 5 µM",-20.1%
same,inhibition,[12]; [37],2.5%
same,inhibition,"[12]; single agent, at 5 µM",-0.674%
same,inhibition,[13]; at 0.5 µM,3% (inactive)
same,inhibition,"[13]; cisplatin combo, at 5 µM",11.8%
same,inhibition,[13]; [38],-17.4%
same,inhibition,[13]; [39],13.9%
same,inhibition,"[13]; single agent, at 5 µM",7.41%
same,inhibition,[14]; at 0.5 µM,-41.5% (inactive)
same,inhibition,[14]; [26],-0.875%
same,inhibition,[14]; [27],-61.8%
same,inhibition,"[14]; single agent, at 0.05 µM",-3.52%
same,inhibition,"[14]; single agent, at 5 µM",15.8%
N[C@@H](C(=O)N[C@@H]1C(=O)N2C(C(=O)O)=C(Cl)CS[C@H]12)c1ccccc1,outcome,[16],inactive
same,outcome,[17],inactive
same,outcome,[6],inactive
NCc1ccc(S(N)(=O)=O)cc1,fluorescence slope change,[1],164% (active)
same,inclusion score,[2],2
